In the supplement of paper PMC6555819:

Key:
Assay in all cases: PBM binding z-score (relative to random genomic background probes); higher = stronger binding; sequences stand for … in GC…GCGATTGACAGCGTAGAATGAAGG
[1] = system: FXR:RXRa (NR concentration 270 nM, RXRa partner concentration 90 nM)
Summary of the method: (§1)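 Scanned fluorescence from custom Agilent 4×180K protein-binding microarrays was regression-normalized. Binding z-scores use random background probes as reference. Ligand-free nuclear receptor dimers were incubated on the arrays for 1 h and detected with antibodies against each partner (one per run).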

[2] = system: LXRa:RXRa (NR concentration 270 nM, RXRa partner concentration 90 nM)
Summary of the method: as §1

[3] = system: LXRa homodimer (NR concentration 270 nM)
Summary of the method: as §1

[4] = system: LXRb:RXRa (NR concentration 270 nM, RXRa partner concentration 90 nM)
Summary of the method: as §1

[5] = system: LXRb homodimer (NR concentration 270 nM)
Summary of the method: as §1

[6] = system: PPARa:RXRa (NR concentration 270 nM, RXRa partner concentration 90 nM)
Summary of the method: as §1

[7] = system: PPARg:RXRa (NR concentration 180 nM, RXRa partner concentration 90 nM)
Summary of the method: as §1

[8] = system: PPARg:RXRa 270nM:90nM, anti-RXR (NR concentration 270 nM, RXRa partner concentration 90 nM)
Summary of the method: as §1

[9] = system: PPARg:RXRa 30nM:10nM, anti-RXR (NR concentration 30 nM, RXRa partner concentration 10 nM)
Summary of the method: as §1

[10] = system: PPARg:RXRa 90nM:30nM, anti-RXR (NR concentration 90 nM, RXRa partner concentration 30 nM)
Summary of the method: as §1

[11] = system: PPARg:RXRa DBDmut IVT, anti-RXR (DBD mutation: RXRa K156A/R161A, NR concentration 270 nM, RXRa partner concentration 90 nM)
Summary of the method: as §1

[12] = system: PPARg:RXRa IVT, anti-PPARg (NR concentration 270 nM, RXRa partner concentration 90 nM)
Summary of the method: as §1

[13] = system: PPARg DBDmut:RXRa IVT, anti-PPARg (DBD mutation: PPARg1 K132A/R137A, NR concentration 270 nM, RXRa partner concentration 90 nM)
Summary of the method: as §1

[14] = system: PPARg DBDmut IVT, anti-PPARg (DBD mutation: PPARg1 K132A/R137A, NR concentration 270 nM)
Summary of the method: as §1

[15] = system: PPARg homodimer (NR concentration 180 nM)
Summary of the method: as §1

[16] = system: PXR:RXRa (NR concentration 270 nM, RXRa partner concentration 90 nM)
Summary of the method: as §1

[17] = system: PXR homodimer (NR concentration 270 nM)
Summary of the method: as §1

[18] = system: RARa:RXR (NR concentration 270 nM, RXRa partner concentration 90 nM)
Summary of the method: as §1

[19] = system: RARa homodimer (NR concentration 270 nM)
Summary of the method: as §1

[20] = system: RARb:RXRa (NR concentration 270 nM, RXRa partner concentration 90 nM)
Summary of the method: as §1

Sequence	PBM binding z-score [1]	PBM binding z-score [2]	PBM binding z-score [3]	PBM binding z-score [4]	PBM binding z-score [5]	PBM binding z-score [6]	PBM binding z-score [7]	PBM binding z-score [8]	PBM binding z-score [9]	PBM binding z-score [10]	PBM binding z-score [11]	PBM binding z-score [12]	PBM binding z-score [13]	PBM binding z-score [14]	PBM binding z-score [15]	PBM binding z-score [16]	PBM binding z-score [17]	PBM binding z-score [18]	PBM binding z-score [19]	PBM binding z-score [20]
GGAACGAGGCCATTCGAGTTGATAGCATGGCGAT	0.572	0.106	-0.48	-0.483	-0.846	0.013	0.591	0.257	-0.557	-0.163	2.23	1.22	-0.239	-0.906	-0.779	1.73	0.561	-0.0585	-1.34	0.94
TGTCAAAGTTCAAAGATAACGTAAGTATCCACAC	6.56	6.17	4.28	4.11	2.1	5.01	7.86	6.97	4.95	6.88	-0.252	3.78	1.64	1.45	2.47	4.66	3.83	3.6	1.54	4.92
GGAACGAGGGCACGTTGATAGCAGAGTTTGATGG	0.419	0.105	-0.441	0.08	-0.424	1.67	1.7	1.56	0.331	1.19	4.33	3.73	0.361	-0.223	-0.0757	0.508	-0.125	0.282	-0.225	2.37
TATACAGGGTCAACGGCCAGAGTACGAATGTCGA	6.91	5.76	2.15	4.65	2.1	5.54	6.79	6	3.43	5.19	2.91	4.6	4.74	3.03	4.05	3.93	0.74	5.15	1.33	4.52
TAGCCTAGGTCATGCGGGCCAGGATAGTGTCGGC	3.94	2.96	0.218	1.4	-0.35	3.42	2.26	2.41	0.605	1.56	1.52	3	-0.00181	-0.781	0.191	1.29	-0.269	1.89	-0.855	3.74
CGTCAAAGTTCAACAAAGGTAACGTAAAGCACGC	7.15	6.13	3.38	3.9	1.98	4.83	5.08	5.42	2.27	4.23	0.464	2.37	1.21	0.778	3.04	5.18	3.03	4.08	1.53	5.32
